# Laboratory results from PubChem BioAssay (EPA / NIEHS).
# “And” between values parts separate entries of the source, which are not always exact repeats. Equal values may be shown once. Inconclusive results are not listed. A structure can be active in one record and inactive in another. The source made the active and inactive calls. How the source made its calls, unless noted: active means hit-call score of the fitted dose curve at least 0.9, where 1 is the maximum; inconclusive means response in the unintended direction; inactive means score below 0.9.
# Assays:
# [1] = biological target: mouse Estrogen Receptor alpha (Era), Esr1 (gene 13982) (UniProt P19785); experiment: NVS_NR_mERa: NovaScreen (NVS) Nuclear Receptor Binding Assay for mouse Estrogen Receptor alpha (Era) (AID 2283378);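 further: hit means loss of bound radioligand signal relative to DMSO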
# mouse Estrogen Receptor alpha (Era), Esr1 (gene 13982), sequence (P19785 whole entry, looked up): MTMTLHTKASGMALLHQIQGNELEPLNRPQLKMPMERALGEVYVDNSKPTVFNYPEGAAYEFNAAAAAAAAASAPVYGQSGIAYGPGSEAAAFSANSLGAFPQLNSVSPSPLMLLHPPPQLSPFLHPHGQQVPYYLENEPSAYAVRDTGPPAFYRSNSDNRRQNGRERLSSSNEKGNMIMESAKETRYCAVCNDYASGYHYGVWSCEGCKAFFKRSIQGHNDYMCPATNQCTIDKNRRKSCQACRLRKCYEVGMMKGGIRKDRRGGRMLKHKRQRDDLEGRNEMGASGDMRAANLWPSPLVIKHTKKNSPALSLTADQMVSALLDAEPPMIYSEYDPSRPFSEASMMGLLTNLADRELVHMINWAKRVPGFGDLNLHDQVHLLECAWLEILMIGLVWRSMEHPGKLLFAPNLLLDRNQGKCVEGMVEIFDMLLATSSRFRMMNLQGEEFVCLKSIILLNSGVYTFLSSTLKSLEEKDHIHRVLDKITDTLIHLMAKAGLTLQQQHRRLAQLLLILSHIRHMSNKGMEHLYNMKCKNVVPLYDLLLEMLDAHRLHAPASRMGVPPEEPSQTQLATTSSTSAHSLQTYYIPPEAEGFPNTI
# In short: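 Filter radiodetection of radioligand displacement from extracted receptor protein, measured 18 h post-dose. Single 25 uM concentration in duplicate initially, with concentration-series follow-up. Binding loss fitted relative to DMSO.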
# [2] = biological target: Estrogen receptor beta (Homo sapiens) (UniProt Q92731); experiment: OT_ER_ERbERb_1440: Odyssey Thera (OT) 24-hour HEK293T Protein-Complementation Assay for Estrogen Receptor-beta/-beta Homodimer (AID 2283380);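 further: scored as signal increase over DMSO baseline for both agonists and antagonists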
# Estrogen receptor beta (Homo sapiens), sequence (Q92731 whole entry, looked up, the tested form may be a part): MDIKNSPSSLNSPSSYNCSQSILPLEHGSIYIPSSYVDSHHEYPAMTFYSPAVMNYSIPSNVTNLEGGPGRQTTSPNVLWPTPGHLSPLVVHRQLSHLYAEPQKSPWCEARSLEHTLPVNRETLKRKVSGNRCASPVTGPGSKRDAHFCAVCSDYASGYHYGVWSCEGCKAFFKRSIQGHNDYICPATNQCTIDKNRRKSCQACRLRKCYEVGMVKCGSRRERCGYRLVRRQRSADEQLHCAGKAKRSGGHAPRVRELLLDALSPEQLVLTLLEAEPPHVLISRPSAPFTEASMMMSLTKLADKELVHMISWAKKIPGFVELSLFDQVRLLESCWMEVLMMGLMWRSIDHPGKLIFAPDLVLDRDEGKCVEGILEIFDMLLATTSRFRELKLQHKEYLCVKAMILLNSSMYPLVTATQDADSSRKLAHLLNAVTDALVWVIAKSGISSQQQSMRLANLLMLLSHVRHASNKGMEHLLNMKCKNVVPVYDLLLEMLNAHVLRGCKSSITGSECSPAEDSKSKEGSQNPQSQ
# In short: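 HEK293T cells stably expressing ER beta LBD (aa 310-547) homodimer fragment-complementation reporter, dosed 24 h. Cells formaldehyde-fixed, Draq5-stained; gain in nuclear (agonist) or nuclear plus cytoplasmic (antagonist) fluorescence versus DMSO read by laser scanning cytometry.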
# [3] = biological target: Estrogen receptor (Homo sapiens) (UniProt P03372); experiment: OT_ERa_GFPERaERE_0480: Odyssey Thera (OT) 8-hour HeLa Transcription Induction Assay for Estrogen Receptor (AID 2283381; active means hit-call score of the fitted dose curve at least 0.9, where 1 is the maximum; inactive means score below 0.9)
# Estrogen receptor (Homo sapiens), sequence (P03372 whole entry, looked up): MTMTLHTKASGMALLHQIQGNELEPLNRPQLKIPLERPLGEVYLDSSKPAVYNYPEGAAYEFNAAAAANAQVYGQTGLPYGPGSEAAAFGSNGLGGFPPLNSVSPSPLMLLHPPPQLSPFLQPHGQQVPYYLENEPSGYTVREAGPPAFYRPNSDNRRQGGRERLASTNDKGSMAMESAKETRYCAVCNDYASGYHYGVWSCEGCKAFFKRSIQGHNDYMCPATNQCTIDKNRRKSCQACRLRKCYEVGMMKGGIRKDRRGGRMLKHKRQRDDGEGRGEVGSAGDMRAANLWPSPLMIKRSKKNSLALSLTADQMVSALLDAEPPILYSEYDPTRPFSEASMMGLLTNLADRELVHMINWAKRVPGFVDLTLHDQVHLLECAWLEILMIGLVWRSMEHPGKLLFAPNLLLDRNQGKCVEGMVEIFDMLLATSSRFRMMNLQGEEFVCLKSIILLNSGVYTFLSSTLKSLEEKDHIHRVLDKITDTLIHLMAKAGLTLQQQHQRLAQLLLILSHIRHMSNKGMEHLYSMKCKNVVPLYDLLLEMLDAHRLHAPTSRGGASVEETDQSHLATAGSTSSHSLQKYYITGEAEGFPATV
# In short: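 Fluorescence microscopy with high-content image analysis measures ERE-driven GFP induction in HeLa cells at 8 h post-dose. Increases fitted against DMSO baseline.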
# [4] = biological target: Estrogen receptor (Homo sapiens) (UniProt P03372); experiment: OT_ERa_GFPERaERE_0120: Odyssey Thera (OT) 2-hour HeLa Transcription Induction Assay for Estrogen Receptor (AID 2283382)
# In short: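 Fluorescence-microscopy images of the GFP-ERα/ERE reporter, scored by high-content image algorithms, give the readout. HeLa exposure lasted 2 h, and only signal increase over DMSO was fitted.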
# [5] = biological target: Bile acid receptor (Homo sapiens) (UniProt Q96RI1); experiment: OT_FXR_FXRSRC1_0480: Odyssey Thera (OT) 8-hour HEK293T Protein-Complementation Assay for Farnesoid X receptor/SRC-1 Co-activator (AID 2283383)
# Bile acid receptor (Homo sapiens), sequence (Q96RI1 whole entry, looked up, the tested form may be a part): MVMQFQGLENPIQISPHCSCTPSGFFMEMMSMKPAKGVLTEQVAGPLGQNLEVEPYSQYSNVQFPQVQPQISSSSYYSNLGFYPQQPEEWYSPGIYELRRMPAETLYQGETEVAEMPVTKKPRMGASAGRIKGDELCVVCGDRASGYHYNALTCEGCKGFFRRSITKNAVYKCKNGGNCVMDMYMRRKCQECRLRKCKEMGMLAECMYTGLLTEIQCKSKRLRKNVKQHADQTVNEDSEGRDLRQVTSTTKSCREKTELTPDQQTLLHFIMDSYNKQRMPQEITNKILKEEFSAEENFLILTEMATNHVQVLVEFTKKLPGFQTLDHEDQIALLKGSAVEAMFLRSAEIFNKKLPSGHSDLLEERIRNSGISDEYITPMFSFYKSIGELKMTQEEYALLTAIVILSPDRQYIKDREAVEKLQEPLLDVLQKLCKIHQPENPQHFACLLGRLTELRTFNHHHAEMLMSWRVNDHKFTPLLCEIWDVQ
# In short: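 Binding of FXR to coactivator SRC-1 was read as fluorescence from a reconstituted split reporter in HEK293T cells, 8 h after chemical addition. Only increases in signal versus DMSO were fit.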
# [6] = biological target: Bile acid receptor (Homo sapiens) (UniProt Q96RI1); experiment: OT_FXR_FXRSRC1_1440: Odyssey Thera (OT) 24-hour HEK293T Protein-Complementation Assay for Farnesoid X receptor/SRC-1 Co-activator (AID 2283384)
# In short: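 Protein-fragment complementation: FXR and SRC-1 fused to reporter fragments that reassemble on interaction, read by fluorescence intensity. Human HEK293T cells measured 24 h post-dose; positive-direction fit versus DMSO.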
# [7] = biological target: Retinoic acid receptor RXR-alpha (Homo sapiens) (UniProt P19793); experiment: OT_NURR1_NURR1RXRa_0480: Odyssey Thera (OT) 8-hour HEK293T Protein Complementation Assay for Nurr1/retinoid X receptor (RXR) (AID 2283385)
# Retinoic acid receptor RXR-alpha (Homo sapiens), sequence (P19793 whole entry, looked up, the tested form may be a part): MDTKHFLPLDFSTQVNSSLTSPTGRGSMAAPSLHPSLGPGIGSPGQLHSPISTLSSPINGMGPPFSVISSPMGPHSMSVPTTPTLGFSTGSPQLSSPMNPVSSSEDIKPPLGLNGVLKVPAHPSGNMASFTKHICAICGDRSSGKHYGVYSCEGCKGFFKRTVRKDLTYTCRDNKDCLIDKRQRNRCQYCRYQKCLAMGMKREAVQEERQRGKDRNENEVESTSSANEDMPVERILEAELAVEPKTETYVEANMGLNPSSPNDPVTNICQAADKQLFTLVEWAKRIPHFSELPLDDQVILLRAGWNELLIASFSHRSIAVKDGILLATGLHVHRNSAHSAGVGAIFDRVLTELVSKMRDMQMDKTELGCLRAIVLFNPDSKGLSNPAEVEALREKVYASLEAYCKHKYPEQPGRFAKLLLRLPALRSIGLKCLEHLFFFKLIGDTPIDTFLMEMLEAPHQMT
# In short: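 Interaction of Nurr1 with RXRα read as reconstituted reporter fluorescence in a HEK293T fragment-complementation system, 8 h post-treatment; increase over DMSO baseline analysed.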
# [8] = biological target: Retinoic acid receptor RXR-alpha (Homo sapiens) (UniProt P19793); experiment: OT_NURR1_NURR1RXRa_1440: Odyssey Thera (OT) 24-hour HEK293T Protein Complementation Assay for Nurr1/retinoid X receptor (RXR) (AID 2283386)
# In short: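 Gain in fluorescence, fitted relative to DMSO, reflects Nurr1–RXRα association in HEK293T cells after 24 h dosing. Bait and prey are each linked to a reporter-protein fragment that reassembles on interaction.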
# [9] = biological target: Agonist Androgen Response Element (ARE), AR (gene 367) (UniProt P10275); experiment: OT_AR_ARELUC_AG_1440: Odyssey Thera (OT) 24-hour CHO-K1 Luciferase Assay for Agonist Androgen Response Element (ARE) (AID 2283379)
# Agonist Androgen Response Element (ARE), AR (gene 367), sequence (P10275 whole entry, looked up): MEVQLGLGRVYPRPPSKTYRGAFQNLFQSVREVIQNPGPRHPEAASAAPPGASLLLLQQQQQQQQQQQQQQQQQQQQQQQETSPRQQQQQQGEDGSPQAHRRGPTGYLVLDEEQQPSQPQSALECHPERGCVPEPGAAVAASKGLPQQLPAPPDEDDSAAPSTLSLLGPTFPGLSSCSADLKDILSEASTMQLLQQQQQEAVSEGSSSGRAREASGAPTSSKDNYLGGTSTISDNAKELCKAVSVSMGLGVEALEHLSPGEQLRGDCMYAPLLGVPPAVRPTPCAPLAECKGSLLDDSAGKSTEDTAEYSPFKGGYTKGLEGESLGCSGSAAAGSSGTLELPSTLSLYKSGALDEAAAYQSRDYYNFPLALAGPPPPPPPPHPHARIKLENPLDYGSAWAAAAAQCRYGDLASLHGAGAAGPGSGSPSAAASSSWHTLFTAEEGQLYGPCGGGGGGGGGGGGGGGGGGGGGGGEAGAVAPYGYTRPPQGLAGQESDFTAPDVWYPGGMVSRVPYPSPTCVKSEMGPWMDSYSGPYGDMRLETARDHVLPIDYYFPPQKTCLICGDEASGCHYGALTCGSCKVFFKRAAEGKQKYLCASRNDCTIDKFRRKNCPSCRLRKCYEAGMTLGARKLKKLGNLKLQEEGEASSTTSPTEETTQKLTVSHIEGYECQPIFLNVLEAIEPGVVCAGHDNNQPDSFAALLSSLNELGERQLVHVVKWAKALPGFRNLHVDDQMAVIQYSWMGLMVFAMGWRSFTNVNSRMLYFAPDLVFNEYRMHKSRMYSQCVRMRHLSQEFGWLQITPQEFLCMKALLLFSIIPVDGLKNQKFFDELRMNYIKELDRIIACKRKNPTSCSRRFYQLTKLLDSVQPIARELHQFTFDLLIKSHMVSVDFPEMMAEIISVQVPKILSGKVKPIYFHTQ
# In short: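 Gain-of-signal reporter endpoint: cells (CHO-K1, hamster) are treated 24 h, luciferin/ATP reagent added, and luminescence compared with DMSO baseline.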
# [10] = biological target: human Norepinephrine Transporter (NET), SLC6A2 (gene 6530) (UniProt P23975); experiment: NVS_TR_hNET: NovaScreen (NVS) Transporter Assay for human Norepinephrine Transporter (NET) (AID 2283377);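 further: cell-free membrane protein extracted from CHO cells expressing human NET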;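 on AC50: displacement of radioligand from human NET seen as loss of scintillation signal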
# human Norepinephrine Transporter (NET), SLC6A2 (gene 6530), sequence (P23975 whole entry, looked up): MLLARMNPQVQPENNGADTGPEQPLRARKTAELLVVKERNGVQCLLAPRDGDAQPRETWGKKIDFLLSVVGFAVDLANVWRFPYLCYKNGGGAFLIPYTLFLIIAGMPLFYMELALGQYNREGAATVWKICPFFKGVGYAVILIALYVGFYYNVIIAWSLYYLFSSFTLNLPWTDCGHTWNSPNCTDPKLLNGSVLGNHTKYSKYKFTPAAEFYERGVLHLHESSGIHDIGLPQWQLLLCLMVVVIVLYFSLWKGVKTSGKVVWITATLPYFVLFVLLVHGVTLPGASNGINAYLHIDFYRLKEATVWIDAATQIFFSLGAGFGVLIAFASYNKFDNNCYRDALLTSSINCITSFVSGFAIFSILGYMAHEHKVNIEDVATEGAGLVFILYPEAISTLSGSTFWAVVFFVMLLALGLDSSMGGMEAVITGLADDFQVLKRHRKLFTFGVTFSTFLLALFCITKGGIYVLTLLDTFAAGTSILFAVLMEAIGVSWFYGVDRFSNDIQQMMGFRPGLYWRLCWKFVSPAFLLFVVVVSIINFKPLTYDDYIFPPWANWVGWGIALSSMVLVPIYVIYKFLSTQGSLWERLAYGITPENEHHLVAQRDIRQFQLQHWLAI
# In short: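 CHO cell extracts expressing the transporter; tritiated or iodinated tracer displaced competitively; filtration plus scintillation readout at 1 h. Single-point duplicates at 25 uM, concentration series for follow-up; activity = signal drop relative to DMSO.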
smiles,measurement,setting,value
COC(=O)c1ccccc1C(=O)OC,outcome,[1],inactive
same,outcome,[2],inactive
same,outcome,[3],inactive
same,outcome,[4],inactive
same,outcome,[5],inactive
same,outcome,[6],inactive
same,outcome,[7],inactive
same,outcome,[8],inactive
CCCN(CCC)c1c([N+](=O)[O-])cc(S(N)(=O)=O)cc1[N+](=O)[O-],outcome,[2],inactive
same,outcome,[3],inactive
same,outcome,[4],inactive
CCNc1nc(Cl)nc(NC(C)C)n1,AC50,[1],6.81 µM (active)
same,outcome,[1],inactive
same,outcome,[2],inactive
same,outcome,[3],inactive
same,AC50,[4],3.42 µM (active)
same,outcome,[4],inactive
same,outcome,[7],inactive
same,outcome,[8],inactive
CO/C=C(/C(=O)OC)c1ccccc1Oc1cc(Oc2ccccc2C#N)ncn1,outcome,[9],inactive
same,outcome,[2],inactive
same,outcome,[3],inactive
same,outcome,[4],inactive
same,outcome,[7],inactive
CS/C(C)=N/OC(=O)N(C)SN(C)C(=O)O/N=C(\C)SC,outcome,[9],inactive
same,outcome,[2],inactive
same,AC50,[3],93.3 µM (active)
same,outcome,[4],inactive
same,outcome,[6],inactive
CCON=C(CC)C1=C(O)CC(c2c(C)cc(C)cc2C)CC1=O (stereo not drawn),outcome,[9],inactive
same,outcome,[3],inactive
same,outcome,[4],inactive
same,outcome,[5],inactive
same,outcome,[6],inactive
same,outcome,[7],inactive
same,outcome,[8],inactive
CN(C)C(=S)SSC(=S)N(C)C,outcome,[9],inactive
same,outcome,[2],inactive
same,AC50,[3],83.4 µM (active)
same,AC50,[4],90.7 µM (active)
same,outcome,[5],inactive
N#CC(CCc1ccc(Cl)cc1)(Cn1cncn1)c1ccccc1 (stereo not drawn),outcome,[9],inactive
same,outcome,[2],inactive
same,outcome,[3],inactive
same,outcome,[4],inactive
N#Cc1nn(-c2c(Cl)cc(C(F)(F)F)cc2Cl)c(N)c1S(=O)C(F)(F)F (stereo not drawn),outcome,[9],inactive
same,outcome,[2],inactive
same,outcome,[3],inactive
same,outcome,[4],inactive
same,AC50,[5],35 µM (active)
same,AC50,[6],33 µM (active)
same,outcome,[7],inactive
same,outcome,[8],inactive
CC1COC(Cn2cncn2)(c2ccc(Oc3ccc(Cl)cc3)cc2Cl)O1 (stereo not drawn),AC50,[10],12 µM (active)
same,outcome,[2],inactive
same,outcome,[3],inactive
same,outcome,[4],inactive
same,AC50,[5],11.2 µM (active)
same,AC50,[7],11.4 µM (active)
CCCCNC(=O)n1c(NC(=O)OC)nc2ccccc21,outcome,[9],inactive
same,outcome,[2],inactive
same,outcome,[3],inactive
same,outcome,[4],inactive
same,outcome,[5],inactive
same,outcome,[6],inactive
C=CC1(C)OC(=O)N(c2cc(Cl)cc(Cl)c2)C1=O (stereo not drawn),AC50,[1],10.1 µM (active)
same,outcome,[1],inactive
same,outcome,[2],inactive
same,outcome,[3],inactive
same,AC50,[4],50 µM (active)
same,outcome,[4],inactive
same,outcome,[5],inactive
same,AC50,[6],34.2 µM (active)
same,outcome,[6],inactive
same,outcome,[7],inactive
same,outcome,[8],inactive
CC(C)Oc1cc(-n2nc(C(C)(C)C)oc2=O)c(Cl)cc1Cl,outcome,[9],inactive
same,outcome,[2],inactive
same,outcome,[3],inactive
same,outcome,[4],inactive
same,AC50,[5],29.5 µM (active)
same,AC50,[6],58.7 µM (active)
same,AC50,[7],50 µM (active)
same,outcome,[7],inactive
same,AC50,[8],74.7 µM (active)
same,outcome,[8],inactive
Oc1ccccc1-c1ccccc1,AC50,[10],15 µM (active)
same,outcome,[2],inactive
same,outcome,[3],inactive
same,outcome,[4],inactive
same,outcome,[7],inactive
same,outcome,[8],inactive
CCCC1COC(Cn2cncn2)(c2ccc(Cl)cc2Cl)O1 (stereo not drawn),outcome,[9],inactive
same,outcome,[3],inactive
same,outcome,[4],inactive
same,outcome,[5],inactive
Cc1ccc(-c2c(Cl)nc(C#N)n2S(=O)(=O)N(C)C)cc1,outcome,[9],inactive
same,outcome,[2],inactive
same,outcome,[3],inactive
same,outcome,[4],inactive
same,outcome,[5],inactive
same,outcome,[6],inactive
same,outcome,[7],inactive
same,outcome,[8],inactive
CON(C)C(=O)Nc1ccc(Cl)c(Cl)c1,AC50,[10],25 µM (active)
same,outcome,[10],inactive
same,outcome,[1],inactive
same,outcome,[3],inactive
same,outcome,[4],inactive
same,outcome,[7],inactive
same,outcome,[8],inactive
COc1ccc(C(c2ccc(OC)cc2)C(Cl)(Cl)Cl)cc1,outcome,[10],inactive
same,AC50,[1],3.48 µM (active)
same,AC50,[2],4.01 µM (active) and 3.74 µM (active) and 3.97 µM (active)
same,AC50,[3],3.09 µM (active) and 3.24 µM (active) and 3.47 µM (active)
same,AC50,[4],2.7 µM (active) and 2.88 µM (active) and 2.66 µM (active)
same,AC50,[5],32.1 µM (active) and 35 µM (active) and 27 µM (active)
same,AC50,[6],30.4 µM (active) and 35.6 µM (active) and 28.4 µM (active)
same,AC50,[7],66 µM (active)
same,outcome,[7],inactive
same,outcome,[8],inactive
CCCCNC(=O)OCC#CI,AC50,[10],9.04 µM (active) and 9.55 µM (active)
same,outcome,[1],inactive
same,outcome,[2],inactive
same,AC50,[3],86.8 µM (active)
same,AC50,[4],12.1 µM (active)
same,AC50,[7],11.4 µM (active)
same,AC50,[8],11.7 µM (active)
CCCCOC(=O)c1ccccc1C(=O)OCCCC,AC50,[1],25 µM (active)
same,outcome,[1],inactive
same,AC50,[2],33.4 µM (active) and 37.5 µM (active) and 31.9 µM (active)
same,AC50,[3],34.7 µM (active) and 31.9 µM (active) and 23.8 µM (active)
same,AC50,[4],30.6 µM (active) and 20.8 µM (active) and 24.9 µM (active)
same,outcome,[7],inactive
same,outcome,[8],inactive
O=C(Nc1ccccc1)Nc1ccnc(Cl)c1,outcome,[9],inactive
same,outcome,[3],inactive
same,outcome,[4],inactive
same,outcome,[6],inactive
C=CCC1=C(C)C(OC(=O)C2C(C=C(C)C)C2(C)C)CC1=O (stereo not drawn),outcome,[10],inactive
same,outcome,[1],inactive
same,outcome,[3],inactive
same,outcome,[4],inactive
same,AC50,[5],14.9 µM (active)
same,AC50,[6],75 µM (active)
same,AC50,[7],31.2 µM (active) and 33.1 µM (active)
same,outcome,[7],inactive
same,AC50,[8],84.5 µM (active) and 83.5 µM (active)
same,outcome,[8],inactive
Cc1cc(Cl)ccc1OCC(=O)O,AC50,[9],24 µM (active)
same,outcome,[9],inactive
same,outcome,[3],inactive
same,outcome,[4],inactive
same,outcome,[7],inactive
same,outcome,[8],inactive
CCOC(=O)CC(SP(=S)(OC)OC)C(=O)OCC (stereo not drawn),outcome,[9],inactive
same,outcome,[3],inactive
same,outcome,[4],inactive
